Several values for one entry are separate records, joined by “and”; a condition that tells them apart may be missing. Equal entries are not always repeated. Records with an inconclusive call do not appear. A number with no mark means an inactive call. Activity calls are given as the source filed them. The call rests on the fitted dose curve; in most records, active means well fitted cell-killing curve with a large enough effect in the repeat runs (not every such curve was filed as active); inconclusive means weak or mixed curves, or effect the other way; inactive means no such curve, though single readings can be large or run the other way.
Assay: qHTS assay to identify small molecule antagonists of the estrogen related receptor signaling pathway with the pleiotropic PPARgamma coactivator (PGC) from Tox21 10K library - cell viability counter screen (AID 1224840); further: nearly all actives have a fitted effect of over 40% in size
Conditions: PGC/ERR reporter cells viability, CellTiter-Fluor, 17.5 h; series mostly up to 92.4 µM; viability change, negative = cytotoxic: at the top concentration
Excerpt: National Center for Advancing Translational Sciences [NCATS]
NIH Chemical Genomics Center [NCGC]
U.S. Environmental Protection Agency [EPA]
National Institutes of Environmental Health Sciences [NIEHS]
National Toxicology Program [NTP]
U.S. Food and Drug Administration [FDA]
Estrogen related receptors (ERRs), the first orphan nuclear receptors discovered, play an important role in the control of cellular energy metabolism. ERRs are required for high-energy production in response to the environmental challenges. The pleiotropic PPARgamma coactivator (PGC) is a major partner of ERR and a key regulator in energy homeostasis. Together they have been implicated in the etiology of metabolic disorders such as Type 2 diabetes and metabolic syndrome. ERR-alpha was also identified as an adverse marker for breast cancer progression; ERR-alpha-positive tumors have a poor prognosis. To screen and to identify environmental compounds that perturb the ERR and PGC/ERR signaling pathways could provide valuable information for potential therapeutic or preventive measures in the treatment of metabolic disease. To differentiate true PGC/ERR antagonists or agonist from cytotoxic substances, the assay is multiplexed with cell viability assay.
Tox21 Assay Protocol Summary:
The PGC/ERR cells were dispensed at 2,000 cells/5 ul/well in 1536-well white plates using a Multidrop dispenser. After the assay plates were incubated at a 37 C/5% CO2 incubator for 6 hours, 23 nL of compounds dissolved in DMSO, positive and negative controls or DMSO only was transferred to the assay plate by a pin tool. The plates were incubated at 37 C for 17.5 hours. 1 ul/well of CellTiter-Fluor reagent was added into the assay plates using a Flying Reagent Dispenser. After 30-minute incubation at 37 C/5% CO2, the fluorescence intensity in the plates was measured using a ViewLux plate reader.
On the % scale 0 is the no-effect control and ±100 the full control effect; potency means the concentration at half of the fitted maximal effect.

SMILES | viability change, negative = cytotoxic | Potency
CCOC(=O)/C=C(C)/C=C/C=C(C)/C=C/c1c(C)cc(OC)c(C)c1C | -8.81% [at 42.5 µM] | –
CCCN(CCC)c1c([N+](=O)[O-])cc(C(F)(F)F)c(N)c1[N+](=O)[O-] | – | 43.1 µM (active)
CSc1ccc(C(=O)c2[nH]c(=O)[nH]c2C)cc1 | 3.71% [at 42.5 µM] | –
Cc1cc(CCN2CCN(c3nsc4ccccc34)CC2)cc2c1NC(=O)CC2(C)C | – | 27.3 µM (active)
CCN1/C(=C/C=C/c2sc3ccccc3[n+]2CC)Sc2ccccc21 | – | 6.51 µM (active)
C=CC(=O)OCC(CO)(COC(=O)C=C)COC(=O)C=C | – | 6.13 µM (active) and 12.2 µM (active)
CCCCCCCCCCC=O | 2.11% | –
O=C(N/N=C/c1ccccc1O)c1ccncc1 | -14% [at 42.5 µM] | –
CCCCCCC[N+](CC)(CC)CCCCc1ccc(Cl)cc1 | -30% [at 42.5 µM] | –
N#CSc1ccc(N)c([N+](=O)[O-])c1 | – | 54.8 µM (active)
c1ccc(CSCc2ccccc2)cc1 | -6.59% | –
Cn1cc(C(=O)[C@@H]2CCc3nc[nH]c3C2)c2ccccc21 | -6.81% [at 42.5 µM] | –
Cc1cccc(S(=O)(=O)O)c1C | 1.42% | –
OCc1c[nH]c2ccccc12 | -11.4% | –
Cc1cc(O)c2ccccc2c1O | -23.5% [at 42.5 µM] | –
CNc1ccc(O)cc1 | – | 48.5 µM (active)
CCCCCCOC(=O)c1ccc(O)cc1 | -13.3% | –
CCCCCCCC[P+](CCCCCCCC)(CCCCCCCC)CCCCCCCC | – | 10.8 µM (active)
COC(=O)C1=C(C)NC(C)=C(C(=O)OCCc2ccc(N3CCN(C(c4ccccc4)c4ccccc4)CC3)cc2)C1c1cccc([N+](=O)[O-])c1 (stereo not given) | 1.65% [at 42.5 µM] | –
CC(C)OC(=O)c1cc2c(OCC(O)CNC(C)(C)C)cccc2[nH]1 (stereo not given) | -15.4% [at 42.5 µM] | –

SMILES | viability change, negative = cytotoxic | Potency
CC(NN)c1ccccc1 (stereo not given) | -1.05% [at 19 µM] | –
CN(C)c1ccc(C2(c3ccc(N(C)C)cc3)OC(=O)c3cc(N(C)C)ccc32)cc1 | -17.4% | –
CCCCCCCCCCCCCC[P+](CCCC)(CCCC)CCCC (tested in a mixture with another compound) | – | 17.3 µM (active)
CCCCCCCC(=O)[O-].CCCCCCCC(=O)[O-].[Zn+2] | 1.4% [at 42.5 µM] | –
O=c1cccccc1O | -3.15% | –
Nc1c2ccccc2nc2ccccc12 | -7.17% [at 42.5 µM] | –
CC/C(=C(\c1ccc(O)cc1)c1ccc(OCCN(C)C)cc1)c1ccccc1 | – | 48.7 µM (active)
C[n+]1cc2c3c(ccc2c2ccc4cc5c(cc4c21)OCO5)OCO3 | – | 3.26 µM (active)
CCN(C(=O)c1cc(C)cc(OC[C@H](C)Nc2ccncc2)c1)C(C)C | 1.66% [at 42.5 µM] | –
COc1cc(/C=C/C(=O)O[C@H]2CC[C@]34C[C@]35CC[C@]3(C)[C@@H]([C@H](C)CCC=C(C)C)CC[C@@]3(C)[C@@H]5CC[C@H]4C2(C)C)ccc1O | 9.87% [at 42.5 µM] | –
Cc1cc(O)c(C(C)(C)C)cc1C(C)(C)C | – | 48.6 µM (active)
CC[C@H](c1ccc(O)cc1)[C@@H](CC)c1ccc(O)cc1 | -8.14% [at 42.5 µM] | –
C=CC(=O)OCC(CO)(COCC(COC(=O)C=C)(COC(=O)C=C)COC(=O)C=C)COC(=O)C=C | – | 3.4 µM (active)
O=C1C=CC(=O)N1c1ccc(Cc2ccc(N3C(=O)C=CC3=O)cc2)cc1 | – | 27.3 µM (active)
Cc1onc(-c2c(Cl)cccc2Cl)c1C(=O)N[C@@H]1C(=O)N2[C@@H]1SC(C)(C)[C@@H]2C(=O)O | 12.9% [at 42.5 µM] | –
N=C1N=C(N)c2cc3ccccc3cc21 | – | 27.3 µM (active)
NC(=NCCCCCCN=C(N)/N=C(\N)Nc1ccc(Cl)cc1)/N=C(\N)Nc1ccc(Cl)cc1 | – | 54 µM (active) [middle of 4 runs]
Cc1ccc(O)c(C(C)(C)C)c1 | – | inactive
CCCCc1oc2ccc(NS(C)(=O)=O)cc2c1C(=O)c1ccc(OCCCN(CCCC)CCCC)cc1 | – | 18.8 µM (active)
CCCCCCCCCCCCCCCCCC[N+](C)(C)Cc1ccccc1 | – | 55 µM (active)

Source: PubChem BioAssay (Tox21)
